# Reference: the supplement of paper PMC8728848
# This excerpt belongs to a sample that is enriched for the strongest signals.
# B1: CFEM-SCL (Saccharomyces cerevisiae), O13547 (protein)
# chain: MRATTLLSSVVSLALLSKEVLATPPACLLACVAQVGKSSSTCDSLNQVTCYCEHENSAVKKCLDSICPNNDADAAYSAFKSSCSEQNASLGD
# What was measured:
# Assay in all cases: glycan array binding signal (z-score within array); higher = stronger binding
# Details in all cases: glycan notation: IUPAC condensed, linker removed
# [1] = biological target: Fuc(a1-2)Gal(b1-3)[Fuc(a1-4)]GlcNAc(b1-3)[Fuc(a1-3)[Gal(b1-4)]GlcNAc(b1-6)]Gal(b1-4)Glc
# Procedure, shortened: (§1)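 The binding signal is a Z-score computed within each array and averaged over linkers. Arrays of the same protein sequence at different concentrations or buffers were also averaged together. Data originate from 3228 arrays in the Consortium for Functional Glycomics database, kept only where the protein sequence was available.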
# [2] = biological target: Fuc(a1-2)Gal(b1-4)GlcNAc(b1-2)[Fuc(a1-2)Gal(b1-4)GlcNAc(b1-4)]Man(a1-3)[Fuc(a1-2)Gal(b1-4)GlcNAc(b1-2)Man(a1-6)]Man(b1-4)GlcNAc(b1-4)GlcNAc
# Procedure, shortened: as §1
# [3] = biological target: Fuc(a1-2)Gal(b1-4)GlcNAc(b1-3)GalNAc
# Procedure, shortened: as §1
# [4] = biological target: Fuc(a1-2)Gal(b1-4)[Fuc(a1-3)]GlcNAc(b1-3)GalNAc
# Procedure, shortened: as §1
# [5] = biological target: Fuc(a1-2)Gal6S(b1-3)GlcNAc
# Procedure, shortened: as §1
# [6] = biological target: Fuc(a1-2)[Gal(a1-3)]Gal(b1-3)GlcNAc(b1-6)GalNAc
# Procedure, shortened: as §1
# [7] = biological target: Fuc(a1-2)[Gal(a1-3)]Gal(b1-4)GlcNAc(b1-3)GalNAc
# Procedure, shortened: as §1
# [8] = biological target: Fuc(a1-2)[GalNAc(a1-3)]Gal(b1-3)GlcNAc(b1-6)GalNAc
# Procedure, shortened: as §1
# [9] = biological target: Fuc(a1-2)[GalNAc(a1-3)]Gal(b1-4)[Fuc(a1-3)]GlcNAc(b1-3)GalNAc
# Procedure, shortened: as §1
# Fuc(a1-3)GlcNAc = biological target: Fuc(a1-3)GlcNAc
# Procedure, shortened: as §1
# [10] = biological target: Fuc(a1-3)[Gal(b1-4)]GlcNAc(b1-3)Gal(b1-4)[Fuc(a1-3)]GlcNAc
# Procedure, shortened: as §1
# [11] = biological target: Fuc(a1-3)[Gal(b1-4)]GlcNAc(b1-6)GalNAc
# Procedure, shortened: as §1
# [12] = biological target: Fuc(a1-3)[Gal(b1-4)]GlcNAc6S
# Procedure, shortened: as §1
# [13] = biological target: Gal(a1-3)Gal(b1-3)GlcNAc(b1-2)Man(a1-3)[Gal(a1-3)Gal(b1-3)GlcNAc(b1-2)Man(a1-6)]Man(b1-4)GlcNAc(b1-4)GlcNAc
# Procedure, shortened: as §1
# [14] = biological target: Gal(a1-3)Gal(b1-4)GlcNAc(b1-3)GalNAc
# Procedure, shortened: as §1
# [15] = biological target: Gal(a1-3)[Gal(a1-4)]Gal(b1-4)GlcNAc
# Procedure, shortened: as §1
# Gal(b1-2)Gal = biological target: Gal(b1-2)Gal
# Procedure, shortened: as §1
# Gal(b1-3)Gal = biological target: Gal(b1-3)Gal
# Procedure, shortened: as §1
# Gal(b1-3)Gal(b1-4)GlcNAc = biological target: Gal(b1-3)Gal(b1-4)GlcNAc
# Procedure, shortened: as §1
# Gal(b1-3)GalNAc = biological target: Gal(b1-3)GalNAc
# Procedure, shortened: as §1
# Gal(b1-3)GalNAc(b1-3)Gal = biological target: Gal(b1-3)GalNAc(b1-3)Gal
# Procedure, shortened: as §1
# [16] = biological target: Gal(b1-3)GalNAc(b1-4)Gal(b1-4)Glc
# Procedure, shortened: as §1
# [17] = biological target: Gal(b1-3)GalNAc(b1-4)[Neu5Ac(a2-3)]Gal(b1-4)Glc
# Procedure, shortened: as §1
# [18] = biological target: Gal(b1-3)[Neu5Ac(a2-6)]GalNAc
# Procedure, shortened: as §1
# [19] = biological target: Gal(b1-4)GlcNAc(b1-2)Man(a1-3)[Man(a1-6)]Man(b1-4)GlcNAc(b1-4)GlcNAc
# Procedure, shortened: as §1
# [20] = biological target: Gal(b1-4)GlcNAc(b1-2)[Gal(b1-4)GlcNAc(b1-6)]Man(a1-6)[GlcNAc(b1-4)][Gal(b1-4)GlcNAc(b1-2)Man(a1-3)]Man(b1-4)GlcNAc(b1-4)GlcNAc
# Procedure, shortened: as §1
# [21] = biological target: Gal(b1-4)GlcNAc(b1-3)Gal(b1-4)GlcNAc(b1-3)Gal(b1-4)GlcNAc(b1-3)Gal(b1-4)GlcNAc(b1-2)Man(a1-3)[Gal(b1-4)GlcNAc(b1-3)Gal(b1-4)GlcNAc(b1-3)Gal(b1-4)GlcNAc(b1-3)Gal(b1-4)GlcNAc(b1-2)Man(a1-6)]Man(b1-4)GlcNAc(b1-4)GlcNAc
# Procedure, shortened: as §1
# [22] = biological target: Gal(b1-4)GlcNAc(b1-3)Gal(b1-4)GlcNAc(b1-3)Gal(b1-4)GlcNAc(b1-3)Gal(b1-4)GlcNAc(b1-3)Gal(b1-4)GlcNAc(b1-2)Man(a1-3)[Gal(b1-4)GlcNAc(b1-3)Gal(b1-4)GlcNAc(b1-3)Gal(b1-4)GlcNAc(b1-3)Gal(b1-4)GlcNAc(b1-3)Gal(b1-4)GlcNAc(b1-2)Man(a1-6)]Man(b1-4)GlcNAc(b1-4)[Fuc(a1-6)]GlcNAc
# Procedure, shortened: as §1
# [23] = biological target: Gal(b1-4)GlcNAc(b1-3)GalNAc
# Procedure, shortened: as §1
# Gal3S(b1-4)GlcNAc = biological target: Gal3S(b1-4)GlcNAc
# Procedure, shortened: as §1
binder,measurement,setting,value
B1,glycan array binding signal (z-score),[1],-0.173
same,glycan array binding signal (z-score),[2],-0.213
same,glycan array binding signal (z-score),[3],3.91
same,glycan array binding signal (z-score),[4],3.09
same,glycan array binding signal (z-score),[5],-0.235
same,glycan array binding signal (z-score),[6],-0.325
same,glycan array binding signal (z-score),[7],-0.207
same,glycan array binding signal (z-score),[8],-0.289
same,glycan array binding signal (z-score),[9],2.67
same,glycan array binding signal (z-score),Fuc(a1-3)GlcNAc,-0.151
same,glycan array binding signal (z-score),[10],-0.174
same,glycan array binding signal (z-score),[11],2.59
same,glycan array binding signal (z-score),[12],-0.014
same,glycan array binding signal (z-score),[13],0.636
same,glycan array binding signal (z-score),[14],-0.281
same,glycan array binding signal (z-score),[15],-0.238
same,glycan array binding signal (z-score),Gal(b1-2)Gal,0.077
same,glycan array binding signal (z-score),Gal(b1-3)Gal,4.26
same,glycan array binding signal (z-score),Gal(b1-3)Gal(b1-4)GlcNAc,2.99
same,glycan array binding signal (z-score),Gal(b1-3)GalNAc,3.86
same,glycan array binding signal (z-score),Gal(b1-3)GalNAc(b1-3)Gal,14.5
same,glycan array binding signal (z-score),[16],11.1
same,glycan array binding signal (z-score),[17],2.46
same,glycan array binding signal (z-score),[18],3.63
same,glycan array binding signal (z-score),[19],-0.238
same,glycan array binding signal (z-score),[20],-0.19
same,glycan array binding signal (z-score),[21],-0.022
same,glycan array binding signal (z-score),[22],-0.165
same,glycan array binding signal (z-score),[23],-0.111
same,glycan array binding signal (z-score),Gal3S(b1-4)GlcNAc,-0.261
